In the supplement of paper PMC13380429:

System: Vero E6 infected with SARS-CoV-2
Experiment: inhibition of SARS-CoV-2 cytopathic effect; higher = more antiviral protection, active = above 15
Conditions: 48 h

Measured: inhibition of SARS-CoV-2 cytopathic effect

O=C(O[C@H]1CN2CCC1CC2)N(Cc1cc(F)c(F)c(F)c1)c1cccc(F)c1 [tarafenacin]
inactive: 1 nM 1.69% | 8.33 nM -0.35% | 100 nM 2.28% | 833.33 nM -1.46% | 10000 nM -7.54%

Nc1nc(O)c2ncn(CCC(CO)CO)c2n1 [penciclovir]
inactive: 1 nM -0.77% | 8.33 nM -0.01% | 100 nM -0.81% | 833.33 nM 0.81% | 10000 nM -2.4%

C=C[C@H]1CN2CC[C@H]1CC2C(OC(=O)OCC)c1ccnc2ccc(OC)cc12 (stereo in doubt) [quinine-ethyl-carbonate]
inactive: 1 nM 0.47% | 8.33 nM 2.1% | 100 nM 0.07% | 833.33 nM 6.66% | 10000 nM 5.77%

Cc1noc(NS(=O)(=O)c2cccc3c(N(C)C)cccc23)c1C
inactive: 1 nM 0.18% | 8.33 nM 0.76% | 100 nM 0.03% | 833.33 nM 1.44% | 10000 nM 0.04%

C[C@@H]1C[C@H]2[C@@H]3C[C@H](F)C4=CC(=O)C=C[C@]4(C)[C@@]3(Cl)[C@@H](O)C[C@]2(C)[C@H]1C(=O)COC(=O)C(C)(C)C [clocortolone-pivalate]
inactive: 1 nM 0.49% | 8.33 nM 2.86% | 100 nM -2.33% | 833.33 nM 1.18% | 10000 nM -2.12%

c1ccc2nc(N3CCNCC3)ccc2c1 [quipazine]
inactive: 1 nM 2.16% | 8.33 nM -1.97% | 100 nM -0.43% | 833.33 nM 1.22% | 10000 nM -2.16%

Oc1c(I)cc(I)c(O)c1I [riodoxol]
inactive: 1 nM 0% | 8.33 nM 0.37% | 100 nM -0.65% | 833.33 nM -2.42% | 10000 nM -0.9%

C[C@H](Nc1ncnc2[nH]cnc12)c1cc2ccc(F)cc2nc1-c1ccccn1
inactive: 1 nM 0.375% | 8.33 nM 4.37% | 100 nM 4.2% | 833.33 nM 1.33% | 10000 nM -3.42%

Cc1cn(C[C@H](N)C(=O)O)c(=O)n(Cc2ccsc2C(=O)O)c1=O
inactive: 1 nM 1.18% | 8.33 nM 1.91% | 100 nM -1.21% | 833.33 nM 0.03% | 10000 nM 2.18%

CC[C@@]1(O)C(=O)OCc2c1cc1n(c2=O)Cc2cc3cc(O)ccc3nc2-1 [10-hydroxycamptothecin]
inactive: 1 nM -0.65% | 8.33 nM -0.13% | 100 nM -3.85% | 833.33 nM -12.8% | 10000 nM -13.8%

O=S(=O)(O)CCSSCCS(=O)(=O)O [dimesna]
inactive: 1 nM -0.79% | 8.33 nM 0.36% | 100 nM 0.65% | 833.33 nM -1.27% | 10000 nM -1.4%

CN(c1ncccc1CNc1nc(Nc2ccc3c(c2)CC(=O)N3)ncc1C(F)(F)F)S(C)(=O)=O
inactive: 1 nM 0.16% | 8.33 nM 0.22% | 100 nM -1.3% | 833.33 nM -2.48% | 10000 nM -3.05%

CC1CCN(CCCC(=O)c2ccc(F)cc2)CC1 [melperone]
inactive: 1 nM 1.03% | 8.33 nM -0.88% | 100 nM -1.43% | 833.33 nM 0.99% | 10000 nM 2.13%

Cc1c(NC(=O)OC[C@@H]2COCCN2)cn2ncnc(Nc3ccc4c(cnn4Cc4cccc(F)c4)c3)c12
inactive: 1 nM 0.31% | 8.33 nM -2.14% | 100 nM -2.74% | 833.33 nM -8.47% | 10000 nM -10.8%

CC[C@H](C)n1cc(C)c2c(C(=O)NCc3c(C)cc(C)[nH]c3=O)cc(-c3ccc(N4CCNCC4)nc3)cc21
inactive: 1 nM 1.2% | 8.33 nM 2.76% | 100 nM 2.26% | 833.33 nM 1.5% | 10000 nM -4.63%

O=C[C@H](F)[C@@H](O)[C@@H](O)[C@H](O)CO [2-fluoro-2-deoxy-D-galactose]
inactive: 1 nM 1.5% | 8.33 nM 1.13% | 100 nM 1.44% | 833.33 nM 1.15% | 10000 nM 0.92%

COc1ccc2nc3ccc(Cl)cc3c(SCCCN)c2c1
inactive: 1 nM 0.89% | 8.33 nM 1% | 100 nM 0.27% | 833.33 nM 0.79% | 10000 nM 2.63%

CN1C(=O)N[C@H](Cc2c[nH]c3c(Cl)cccc23)C1=O [necrostatin-2]
inactive: 1 nM -3.13% | 8.33 nM -7.04% | 100 nM -6.01% | 833.33 nM -0.96% | 10000 nM -5.96%
